In PubChem BioAssay (NCI) one finds growth data, which are given here for 13 compounds.

Compounds without any hit were thinned out: in the full panel of roughly 83,000, 20% have a hit.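 Method: cells in 96-well plates; compound added at one concentration; 48 h incubation; percent growth measured; values under 10 scored active.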 Values without a mark were called inactive. The source made the active and inactive calls.

Test systems include SK-MEL-2 melanoma; EKVX NSCLC; SN12C renal; UO-31 renal; TK-10 renal; ACHN renal; CAKI-1 renal; A498 renal; CCRF-CEM leukemia; MOLT-4 leukemia.
What all share (experiment): NCI-60 one-dose screen, 48 h (100 = growth as untreated, 0 = no growth, -100 = all killed)
Holding throughout (conditions): 10 µM unless noted

Consider `CCCn1c(NC(=O)c2cccc(C(N)=O)c2)nc2cc(CN3CCCCC3)ccc21`, for which the growth was 115% in the test with SK-MEL-2 melanoma; 100% in the test with EKVX NSCLC; 89% with SN12C renal; 67.5% with UO-31 renal; 92.6% in the test with TK-10 renal; 77.8% in the test on ACHN renal. Also, the growth with CAKI-1 renal is 53.3%; in the test on A498 renal, 170%; in the test on CCRF-CEM leukemia, 94.7%; in the test on MOLT-4 leukemia, 94.8%.
Take `NS(=O)(=O)c1ccc(Nc2nc(SCC(=O)c3ccc(F)cc3)nc3ccccc23)cc1`: the growth in the test with SK-MEL-2 melanoma is 48.3%; with EKVX NSCLC it was 39.1%; in the test on SN12C renal it was 53.8%; in the test with UO-31 renal it was 29.1%; in the test with TK-10 renal it was 80.9%; in the test on ACHN renal, 49.7%. Further, the growth in the test on CAKI-1 renal is 47.3%; with A498 renal, 94.6%; with CCRF-CEM leukemia it was 26.9%; in the test on MOLT-4 leukemia it was 16.8%.
As to `COc1ccc(NC(=O)Nc2nc3ccc([N+](=O)[O-])cc3s2)cc1`, the growth is 33.4% in the test with SK-MEL-2 melanoma; 9.23% (active) with EKVX NSCLC; 9.66% (active) with SN12C renal; -5.06% (active) in the test on UO-31 renal; 29.7% in the test on TK-10 renal; 10.8% in the test on ACHN renal. The growth with CAKI-1 renal was 13.9%; in the test on A498 renal it was 21.8%; in the test with CCRF-CEM leukemia, 11.2%; in the test with MOLT-4 leukemia, 8.05% (active).
On to `COC(=O)c1cc(C(=O)CBr)n2c1ccc1c3ccccc3ccc12`, for which the growth with SK-MEL-2 melanoma is 113%; in the test on EKVX NSCLC, 60.1%; in the test with SN12C renal, 51.1%; with UO-31 renal, 24.3%; in the test with TK-10 renal, 84.3%; in the test with ACHN renal, 17.4%. For the same compound, the growth in the test with CAKI-1 renal is 54%; in the test with A498 renal, 101%; with CCRF-CEM leukemia, 14%; in the test on MOLT-4 leukemia, 6.44% (active).
With `CC1=C(C(=O)Nc2ccccc2)C(c2ccc3ccccc3c2)n2c(nc3ccccc32)N1` (stereo not given), the growth in the test with SK-MEL-2 melanoma was 106%; with EKVX NSCLC, 85%; in the test with SN12C renal, 14.4%; in the test with UO-31 renal it was 75%; in the test on TK-10 renal, 116%; in the test with ACHN renal it was 52.7%. Moreover, the growth in the test on CAKI-1 renal was 60.9%; with A498 renal, 134%; in the test with CCRF-CEM leukemia it was 11.1%; with MOLT-4 leukemia, 12.7%.
For `COc1ccccc1Nc1nnc(-c2c[nH]c3ccccc23)o1`, the growth in the test with SK-MEL-2 melanoma is -13.6% (active); with EKVX NSCLC, 10.2%; in the test on SN12C renal it was 14.5%; with UO-31 renal it was 32.5%; in the test with TK-10 renal, 22.8%; with ACHN renal, 23.1%. Besides, the growth is 22% in the test with CAKI-1 renal, 81.9% in the test with A498 renal, 8.16% (active) with CCRF-CEM leukemia and 1.78% (active) in the test on MOLT-4 leukemia.
On to `Fc1ccc(F)c(CNc2nc(SCCN3CCOCC3)nc3c2cnn3CC(Cl)c2ccc(Br)cc2)c1` (stereo not given), for which the growth in the test on SK-MEL-2 melanoma is 5.82% (active); in the test with EKVX NSCLC it was 45.1%; in the test on SN12C renal, 28.9%; in the test on UO-31 renal, 9.3% (active); in the test with TK-10 renal, 44.8%; with ACHN renal it was 10.6%. Also, the growth in the test with CAKI-1 renal is 26.7%; in the test on A498 renal it was 64.8%; with CCRF-CEM leukemia, 11.1%; in the test with MOLT-4 leukemia, -22.6% (active).
For the compound `COc1ccc2[nH]cc(-c3cc4nc(-c5cn(C)c6ncc(Br)cc56)cc(N)n4n3)c2c1`, the growth in the test with SK-MEL-2 melanoma is -34.7% (active); with EKVX NSCLC, -82.7% (active); with SN12C renal it was -83.2% (active); with UO-31 renal, -69.1% (active); in the test with TK-10 renal it was -42.5% (active); in the test on ACHN renal, -97.6% (active). Moreover, the growth was -86.1% (active) with CAKI-1 renal, -51% (active) in the test with A498 renal, -31% (active) in the test with CCRF-CEM leukemia and -27.5% (active) in the test with MOLT-4 leukemia.
For `O=Cc1cncc(-c2ccc3ncnc(N4CCc5cc(F)c(Cl)cc54)c3c2)c1`, the growth in the test with SK-MEL-2 melanoma was 24.5%; in the test with EKVX NSCLC, 0.858% (active); in the test on SN12C renal, 23.2%; in the test with UO-31 renal, 10.7%; in the test with TK-10 renal, 4.74% (active); in the test on ACHN renal it was 11.5%. For the same compound, the growth in the test on CAKI-1 renal was 12.5%; with A498 renal, -30.4% (active); in the test on CCRF-CEM leukemia, 16.6%; with MOLT-4 leukemia it was -30.6% (active).
`Nc1nn2c(-c3cc4cc(Br)ccc4oc3=O)ccnc2c1N=Nc1ccc(Br)cc1`: the growth with SK-MEL-2 melanoma is 60%; in the test on EKVX NSCLC, 25.9%; in the test on SN12C renal, -23.6% (active); in the test on UO-31 renal it was 0.343% (active); with TK-10 renal it was 23.4%; with ACHN renal, 10.7%. Moreover, the growth was 3.98% (active) in the test with CAKI-1 renal, -4.21% (active) with A498 renal, 96.6% with CCRF-CEM leukemia and 83.1% in the test on MOLT-4 leukemia.
With `O=c1[nH]c2ccccc2cc1COc1ccc(Nc2nccc(-c3ccc(Cl)cc3)n2)cc1`, the growth in the test with SK-MEL-2 melanoma is 99.6%; in the test with EKVX NSCLC, 104%; in the test with SN12C renal, 100%; with UO-31 renal, 98.7%; with TK-10 renal it was 111%; in the test on ACHN renal it was 84.9%. Moreover, the growth with CAKI-1 renal is 87.5%; with A498 renal, 118%; in the test on CCRF-CEM leukemia it was 103%; in the test with MOLT-4 leukemia, 102%.
Regarding `O=C1CCC(N2C(=O)c3cccc(NCCCCCC(=O)N4CCN(c5ccc6nc7c(nc6c5C(F)(F)F)C(=O)c5ncccc5C7=O)CC4)c3C2=O)C(=O)N1` (stereo not given), the growth was -74.6% (active) in the test on SK-MEL-2 melanoma; -59.6% (active) with EKVX NSCLC; -79.6% (active) in the test on SN12C renal; -94.5% (active) in the test with UO-31 renal; -9.44% (active) with TK-10 renal; -70.8% (active) in the test with ACHN renal. Further, the growth in the test with CAKI-1 renal is -78.8% (active); in the test on A498 renal, -80.7% (active); in the test on CCRF-CEM leukemia, -23.1% (active); with MOLT-4 leukemia it was -25.6% (active).
As for `Cc1cc(=O)oc2cc(OCC(O)CNN3C(=O)c4cccc5c(N6CCN(C)CC6)ccc(c45)C3=O)ccc12` (stereo not given), the growth with SK-MEL-2 melanoma is 92.2%; in the test with EKVX NSCLC, 97.3%; in the test on SN12C renal it was 88.9%; in the test on UO-31 renal it was 83.8%; in the test with TK-10 renal, 138%; in the test with ACHN renal, 91.2%. For the same compound, the growth in the test on CAKI-1 renal was 96.2%; with A498 renal, 122%; in the test with CCRF-CEM leukemia, 96.7%; in the test on MOLT-4 leukemia it was 90.4%.
